Screens (PubChem)
An excerpt weighted towards active compounds, which were near 3.1% of everything screened.
DRD3 agonist: activates the human D3 dopamine receptor; D3R DiscoveRx beta-arrestin cells, luminescence, 90 min; AID 652048; hit rate 0.58% among 410,000; P35462; max activation, %; in the data active = max activation above about 30%
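Cells at 1500/well, incubated overnight, then treated with pinned compounds (dopamine as control) for 90 min at 37 degrees C. DiscoveRx reagent added for 30 - 60 minutes at room temperature; luminescence read.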
RGS4 inh: human RGS4 inhibition | Transcreener GDP fluorescence polarization, RGS4-accelerated GTP hydrolysis | Potency, µM (doses to about 114 µM), most hits filed as inhibitors | hit rate 0.039% among 390,000; active = well fitted inhibition curve with a large enough effect; inconclusive = small, poorly fitted or top-dose-only effect; inactive = no such curve, though single readings can be large or run the other way; note: nearly all actives have a fitted effect of over 75% in size
Target sequence (P49798 whole entry, looked up): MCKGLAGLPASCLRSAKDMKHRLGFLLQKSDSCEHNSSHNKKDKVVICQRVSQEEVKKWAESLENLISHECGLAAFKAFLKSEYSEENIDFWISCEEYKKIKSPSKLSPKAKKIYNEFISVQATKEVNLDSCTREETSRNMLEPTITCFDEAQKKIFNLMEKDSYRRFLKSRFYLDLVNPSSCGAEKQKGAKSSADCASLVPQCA
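MLSMR compounds (23 nl, pin-transferred) preincubated 10 min at room temperature with a 500nM (2x) first reagent, then RGS4 at 900nM (2x) plus Transcreener GDP mix added; fluorescence polarization (620/688 nm) read before and after 90 min at 30 °C.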
D3 antag: D3 dopamine receptor (human) antagonism | P35462 | D3R cells, DiscoveRx beta-arrestin luminescence, antagonist mode; hits give low values | max response, negative = inhibition, % | hit rate 2.5% among 360,000; in the data active = max response below about -50%; inconclusive = no clear call, values can overlap the other calls
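Cells plated overnight at 1500 cells/well, then exposed to library compounds with dopamine controls for 90 minutes at 37 degrees C. DiscoveRx reagent added for 30–60 minutes at room temperature; luminescence read, quantitative HTS format.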
uPA surface inh: cell surface uPA generation inhibition; cell surface uPA generation assay, qHTS; Potency, µM (series often up to 38.3 µM), usual class: inhibitors; hit rate 0.31% among 330,000; AID 540303; active = well fitted inhibition curve with a large enough effect; inconclusive = small, poorly fitted or top-dose-only effect; inactive = no such curve, though single readings can be large or run the other way; tested in mouse RAW 264.7 cells; note: nearly all actives have a fitted effect of over 55% in size
Numbers stand for hits; – = inactive; ? = inconclusive; · = no result shown; [ ] = remark or other dose.

SMILES | DRD3 agonist | RGS4 inh | D3 antag | uPA surface inh
CC(NC(=O)c1ccc2c(c1)N(Cc1ccc(Cl)cc1)C(=O)c1ccccc1S2=O)c1ccccc1 (configuration not stated) | – | – | · | ·
O=C(Cn1nnc2ccccc2c1=O)NCC1CCC(C(=O)O)CC1 (configuration not stated) | – | –[11.4 µM] | – | –
Cc1ccccc1NC(=O)Cn1c(=O)oc2cc(Br)ccc21 | – | – | · | ·
COc1ccccc1NC(=O)NCCN1CCN(c2cccc(Cl)c2)CC1 | – | – | -92 | –
CCCOC(=O)N[C@@H]1C(=O)N2C(C(=O)OCCC)=C(C)CS[C@H]12 | – | – | -53 | –
Oc1ccc(C=NNc2ccccn2)c(O)c1 | – | – | -61 | –
CCOC(=O)c1ccc(NC(=O)C2CCCN(c3ccc(Sc4ccc(C)cc4)nn3)C2)cc1 (configuration not stated) | – | – | · | ·
CSc1cccc(NC(=O)c2ccc(CN3CCc4ccccc4C3)cc2)c1 | – | – | -96 | –
Cc1nnc(SCC(=O)Nc2cccc(S(N)(=O)=O)c2)n1-c1ccccc1 | – | – | – | –
Cn1c(C(=O)NCCCN2CCN(c3ccc(F)cc3)CC2)cc2c(=O)n(C)c3ccccc3c21 | – | – | -84 | –
Cn1c(-c2sc3ccccc3c2Cl)n[nH]c1=S | – | – | -76 | –
CCCCCCCCN1C(=O)[C@H](CC(=O)NCc2cccs2)C[C@@]2(C(=O)OC)CC(C)(C)CC=C12 | 44 | · | – | ·
C[C@@H](CN1CC(=O)NC(=O)C1)N1CC(=O)NC(=O)C1 | – | · | · | ·
O=C(O)c1cc(O)c2c(c1)[C@@H]([C@H]1c3cc(C(=O)O)cc(O)c3C(=O)c3c(O[C@@H]4O[C@H](CO)[C@@H](O)[C@H](O)[C@H]4O)cccc31)c1cccc(O[C@@H]3O[C@H](CO)[C@@H](O)[C@H](O)[C@H]3O)c1C2=O | – | – | -50 | –
C=CCN1C[C@H](C(=O)N(CCCN(C)C)C(=O)NCC)C[C@@H]2c3cccc4[nH]cc(c34)C[C@H]21 | 67 | · | · | ·
O=C(Nc1ccc(F)cc1)C(c1ccccc1OC(F)(F)F)N1CCN(c2cccc(C(F)(F)F)n2)CC1 (configuration not stated) | – | · | -55 | ·
CCC(c1nnnn1C(C)(C)C)N1CCN(C/C=C/c2ccccc2)CC1 (configuration not stated) | – | · | -80 | ·
CC1CCN(CCOCCOc2ccccc2Br)CC1 | – | – | -61 | –
CC(C)(C)CC(C)(C)NC(=O)Nc1cccc([N+](=O)[O-])c1 | – | – | – | 10µM
COc1cc2ccccc2cc1C(=O)Nc1ccc2oc(-c3cccc(C)c3)nc2c1 | – | – | · | ·
Cc1ccc(Nc2nc3ccccc3c3nnc(C)n23)c(C)c1 | – | – | · | ·
Cn1c(CCN2CCCCC2)nc2cc(NS(=O)(=O)c3ccc(F)cc3)ccc21 | – | – | -66 | –
O=c1c2cc(N3CCOCC3)ccc2[nH]c(=S)n1CCCN1CCCCC1 | – | – | – | –
O=C(Cc1cccc([N+](=O)[O-])c1)Nc1ccc(C(=O)N2CCOCC2)cc1 | – | – | – | –
O=C(CN1CCOCC1)Nc1cc(C(F)(F)F)ccc1Cl | – | – | – | –
SMILES | DRD3 agonist | RGS4 inh | D3 antag | uPA surface inh
CC(C)C[C@@H](CSc1ccccc1)N1CCN(CCc2ccccc2)CCC1=O | – | – | -56 | ?
O=c1cc(CN2CCN(c3ccccc3F)CC2)c2c(ccc3ccccc32)o1 | – | · | – | ·
O=C(NC(NC(=S)Nc1ccc(Cl)cc1Cl)C(Cl)(Cl)Cl)c1cccc([N+](=O)[O-])c1 (configuration not stated) | – | – | -58 | –
CC(C)CNC(=O)C(=O)Nc1c2c(nn1-c1ccc(Cl)cc1)CSC2 | – | – | · | ·
COc1ccc(CNC(=O)CN2N=C(c3ccc(Cl)cc3)CCC2=O)cc1 | – | – | · | ·
CCOC(=O)c1c(NC(C)=O)c2c3c(sc2n1Cc1ccc(Cl)cc1)CCCC3 | – | – | · | ·
COCCn1c(C)cc(C(=O)COC(=O)c2ccc(Br)o2)c1C | – | – | -82 | ·
Cc1ccc(N=Cc2cc(Br)cc(Cl)c2O)cc1 | – | – | -64.7 | –
O=C(NC1CCCCC1)c1ccc(OC2CCN(Cc3ccccn3)CC2)cc1 | – | – | – | –
O=C(OC[C@H]1O[C@](O)(COC(=O)c2cccnc2)[C@@H](OC(=O)c2cccnc2)[C@@H]1OC(=O)c1cccnc1)c1cccnc1 | – | · | · | ·
C(=C\c1ccccc1)/CN1CCN(C(c2ccccc2)c2ccccc2)CC1 | · | – | -63 | –
Nc1nnnn1-c1ccccc1 | – | · | · | ·
O=C(COc1cccc2ccccc12)NNC(=O)CSCCO | – | – | -50 | –
COc1cc(NC(=O)c2cc3nc(-c4ccccc4)cc(-c4ccccc4)n3n2)c(OC)cc1Cl | – | – | · | ·
COc1ccc(NC(=O)CSc2n[nH]c(C(C)C)n2)c([N+](=O)[O-])c1 | – | – | – | –
CCN(CC)C(=O)c1ccc2nc3ccccc3nc2c1 | – | – | -63 | –
